Screens deposited in PubChem BioAssay by National Center for Advancing Translational Sciences (NCATS).
HT1080 IDH1KD tx: toxicity to HT-1080 IDH1 knockdown cells (counter line). HT-1080 IDH1 knockdown viability, ATP luminescence, 48 h. Potency, µM (doses to about 46.1 µM), inactives show at the top dose activity, negative = toxicity, most hits filed as cytotoxic. hit rate 2% among 360,000;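 further: potency means the concentration at half of the fitted maximal effect; 0% = DMSO wells and -100% = cell-free medium wells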
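% activity derives from luminescence (CellTiter-Glo), normalised to DMSO and no-cell wells. HT-1080-IDH1KD cells, 750/well, had 48 h compound exposure at 37 °C.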
DT40 TDP1 CPT: DT40-hTDP1 cell growth loss with CPT; chicken DT40 Tdp1-/-;hTDP1 cells + 20 nM CPT, ATP luminescence, 48 h; AID 686979; Potency, µM (highest dose often 46.2 µM), for inactives: at the top dose activity change, negative = growth inhibition, most hits filed as inhibitors; hit rate 12% among 420,000; further: potency means the concentration at half of the fitted maximal effect; nearly all actives have a fitted effect of over 55% in size
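Chicken DT40 Tdp1-/- cells complemented with human TDP1, 400 cells/well, exposed to compounds plus 20 nM camptothecin for at least 48 h at 37 C; viability read as ATP content by CellTiter-Glo luminescence.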
DT40 TDP1 no CPT: qHTS for Inhibitors of human tyrosyl-DNA phosphodiesterase 1 (TDP1): qHTS in cells in absence of CPT | Potency, µM (doses to about 46.2 µM), inactives show at the highest dose activity change, negative = growth inhibition, usual class: inhibitors | AID 686978, 2013 | DT40 Tdp1-/- hTDP1 cells, no CPT, ATP luminescence, 48 h | hit rate 15% among 420,000; further: potency means the concentration at half of the fitted maximal effect; nearly all actives have a fitted effect of over 55% in size
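Cells were dispensed at 400 per well, compounds added by pin tool, plates incubated ≥48 hr at 37 °C, then CellTiter-Glo added for 30 min at room temperature before luminescence reading. Line: DT40 Tdp1-/- complemented with hTDP1; camptothecin omitted.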
ELG1 DNA repair: blocks ELG1-dependent DNA repair in HEK293T cells | Potency, µM (highest dose often 46.1 µM), inactives show at the highest dose activity change, negative = inhibition, usual class: inhibitors | HEK293T ELG1-luciferase reporter, luminescence, 16 h; DNA damage induced by 5-fluorouridine | hit rate 2.3% among 330,000; further: potency means the concentration at half of the fitted maximal effect; nearly all actives have a fitted effect of over 55% in size
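Overnight (16 hr) co-exposure of 2,000 cells/well to 5-fluorouridine and compound at 37 °C preceded detection. Luciferase was quantified via ONE-Glo luminescence; loss of signal denotes inhibition.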
HT1080-NT tox: kills 2HG-producing HT-1080-NT fibrosarcoma cells | HT-1080-NT fibrosarcoma viability, CellTiter-Glo ATP luminescence, 48 h | Potency, µM (highest dose often 46.1 µM), without a hit: at the top dose activity, negative = less viability, usual class: cytotoxic | hit rate 1.6% among 360,000;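 further: NT is the 2HG producing partner of a matched IDH1 knockdown line; potency means the concentration at half of the fitted maximal effect; 0% = DMSO-treated cells and -100% = media-only wells without cells; nearly all actives have a fitted effect of over 55% in size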
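Fibrosarcoma NT cells, 750 per well in 5% FBS RPMI, were exposed to compound for 48 hours. Viability: CellTiter-Glo luminescence.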
IL1B secr inh: inhibitors of inflammasome signaling (IL-1 beta secretion) | THP-1 LPS/ATP IL-1B secretion, AlphaLISA, 16 h; active compounds read low | activity change, % at 57.5 µM | hit rate 4.7% among 360,000; in the data active means activity change below about -50%; inconclusive means mostly about -30% to -49%
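Secreted IL-1B measured by AlphaLISA bead assay after 16 h compound exposure of THP-1 cells; compounds (final up to 57.5 uM) added 1 h before LPS (250 ng/mL) and ATP (1.25 mM) stimulation; lower signal means less secretion.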
* hit, by the source's call; [ ] = dose if it differs, or a comment. In the library only some 19% were active in any assay of this set; here they are far more common. Unless noted, the call rests on the fitted dose curve; in most records, active means well fitted curve in the direction sought with a large enough effect; inconclusive means small, poorly fitted or top-dose-only effect, or another doubt; inactive means no such curve, though single readings can be large; an effect the other way counts as inactive or inconclusive. Unless noted, on the % scale 0 is the no-effect control and ±100 the full control effect.

Screening Cn1nc(C(F)(F)F)c(C(=O)Nc2ccc(F)cc2F)c1Oc1cccc(Cl)c1 returned HT1080 IDH1KD tx -28.9%, DT40 TDP1 CPT inconclusive, DT40 TDP1 no CPT inconclusive, ELG1 DNA repair -1.4%, HT1080-NT tox -4.6% and IL1B secr inh -1.7.
For Cc1ccccc1OCC(=O)Nc1sc2c(c1C#N)CCC2 the results were HT1080 IDH1KD tx 4.3%, DT40 TDP1 CPT inconclusive, DT40 TDP1 no CPT -29.4%, ELG1 DNA repair inconclusive, HT1080-NT tox 11.7% and IL1B secr inh -5.8.
`COc1ccccc1-c1c(C)nn2c(N3CCOCC3)cc(C)nc12` gave HT1080 IDH1KD tx -2.6%, DT40 TDP1 CPT -1.0%, DT40 TDP1 no CPT 18.9%, ELG1 DNA repair 0.0%, HT1080-NT tox 1.7% and IL1B secr inh 30.1.
`CC1(C(=O)NS(=O)(=O)c2ccc(C#N)cc2)CCN1C(=O)c1ccccc1CCc1ccccc1` (stereo not drawn) gave HT1080 IDH1KD tx inconclusive, DT40 TDP1 CPT inconclusive, DT40 TDP1 no CPT inconclusive, HT1080-NT tox -26.8% and IL1B secr inh 6.5.
Screening Cc1ccccc1C(=O)N(CC(=O)Nc1sc(C)c(C)c1C(N)=O)C1CCCC1 returned HT1080 IDH1KD tx -0.9%, DT40 TDP1 CPT inconclusive, DT40 TDP1 no CPT 14.6µM*, ELG1 DNA repair -24.5%, HT1080-NT tox -26.0% and IL1B secr inh 6.1.
`CCN1C(=O)/C(=C\c2ccncc2)SC1=S` gave HT1080 IDH1KD tx -0.2%, DT40 TDP1 CPT -17.3%, DT40 TDP1 no CPT -29.4%, ELG1 DNA repair 3.1%, HT1080-NT tox -1.7% and IL1B secr inh -6.7.
For CS(=O)(=O)c1ccc(C(=O)N2CCN(Cc3ccccc3)CC2)cc1 the results were HT1080 IDH1KD tx 0.0%, DT40 TDP1 CPT -2.1%, DT40 TDP1 no CPT -13.1%, ELG1 DNA repair -6.3%, HT1080-NT tox 14.0% and IL1B secr inh -0.1.
`Cc1c(Cl)sn(-c2ccc(Cl)cc2)c1=O` gave HT1080 IDH1KD tx 2.59µM*, DT40 TDP1 CPT 0.259µM*, DT40 TDP1 no CPT 0.0259µM*, ELG1 DNA repair inconclusive, HT1080-NT tox 25.9µM* and IL1B secr inh inconclusive.
Screening CCNC(=O)Cc1ccc(S(=O)(=O)N2CCOCC2)s1 returned HT1080 IDH1KD tx 5.0%, DT40 TDP1 CPT 9.1%, DT40 TDP1 no CPT 8.3%, ELG1 DNA repair 0.9%, HT1080-NT tox 0.6% and IL1B secr inh 14.5.
Screening O=C(Nc1ccc(Br)cc1)Nc1ccccc1F returned HT1080 IDH1KD tx -16.7%, DT40 TDP1 CPT 14.6µM*, DT40 TDP1 no CPT 14.6µM*, ELG1 DNA repair inconclusive, HT1080-NT tox -2.1% and IL1B secr inh -66.0*.
COc1ccc(COc2cc(-c3cccc(OC)c3)nc3ccc(N)cc23)cc1 was read as HT1080 IDH1KD tx 2.06µM*, DT40 TDP1 CPT 1.46µM*, DT40 TDP1 no CPT 1.46µM*, ELG1 DNA repair -13.5%, HT1080-NT tox 0.82µM* and IL1B secr inh 14.4.
For CC(C)C[C@H]1CN([C@@H](CC(C)C)CN2CCC[C@@H]2CN2C(=S)NC[C@@H]2Cc2ccc(O)cc2)C(=S)N1CCc1ccccc1 the results were HT1080 IDH1KD tx inconclusive, DT40 TDP1 CPT 13µM*, DT40 TDP1 no CPT 9.2µM*, HT1080-NT tox inconclusive and IL1B secr inh inconclusive.
Screening O=[N+]([O-])c1ccc(COc2ccc(-c3[nH]ncc3-c3ccc(Cl)cc3)c(O)c2)cc1 returned HT1080 IDH1KD tx 23.1µM*, DT40 TDP1 CPT inconclusive, DT40 TDP1 no CPT 23.1µM*, ELG1 DNA repair inconclusive, HT1080-NT tox inconclusive and IL1B secr inh -92.1*.
`CCOc1cc(/C=C(\C#N)C(=O)Nc2ccc(C)cc2)ccc1OCc1cc(=O)n2nc(CC)sc2n1` gave DT40 TDP1 CPT -1.3% and DT40 TDP1 no CPT -14.0%.
`COc1cc(OC)cc(C(=O)Nc2ccc(Nc3ccccc3)cc2)c1` gave HT1080 IDH1KD tx -10.5%, DT40 TDP1 CPT 20.6µM*, DT40 TDP1 no CPT inconclusive, ELG1 DNA repair inconclusive, HT1080-NT tox -9.4% and IL1B secr inh -23.7.
Screening O=C1c2ccccc2NC(c2ccc(Br)s2)N1O (stereo not drawn) returned HT1080 IDH1KD tx inconclusive, DT40 TDP1 CPT 10.3µM*, DT40 TDP1 no CPT 11.6µM*, HT1080-NT tox inconclusive and IL1B secr inh 23.0.
For CCCN1CCC(=O)N([C@H](CSc2ccc(OC)cc2)Cc2ccccc2)CC1 the results were HT1080 IDH1KD tx 0.0%, DT40 TDP1 CPT inconclusive, DT40 TDP1 no CPT 18.4µM*, ELG1 DNA repair -1.0%, HT1080-NT tox 2.7% and IL1B secr inh 7.5.
C=CCN(c1ccc(C(=O)NCCCn2ccnc2)cc1)S(C)(=O)=O was read as HT1080 IDH1KD tx -1.9%, DT40 TDP1 CPT 29.5%, DT40 TDP1 no CPT 24.0%, ELG1 DNA repair 10.3%, HT1080-NT tox 12.1% and IL1B secr inh 23.7.
For CCOC(=O)C1(CCOc2ccccc2)CCN(CC=C(C)C)CC1 the results were HT1080 IDH1KD tx -2.5%, DT40 TDP1 CPT inconclusive, DT40 TDP1 no CPT inconclusive, ELG1 DNA repair inconclusive, HT1080-NT tox -0.3% and IL1B secr inh -8.5.
COc1ccc(S(=O)(=O)N[C@H]2CC[C@H](CCNC(=O)c3ccccc3F)O[C@@H]2CO)cc1 was read as HT1080 IDH1KD tx 11.8%, DT40 TDP1 CPT -25.9%, DT40 TDP1 no CPT -14.3%, HT1080-NT tox 17.9% and IL1B secr inh -77.2*.
`O=C(Nc1ccccc1Cl)c1cc(C2CCCN(C(=O)c3cccc(O)c3)C2)on1` (stereo not drawn) gave HT1080 IDH1KD tx 24.5%, DT40 TDP1 CPT inconclusive, DT40 TDP1 no CPT -26.7%, HT1080-NT tox 2.3% and IL1B secr inh 14.0.
For C[C@H](CO)N1C[C@H](C)[C@@H](CN(C)C(=O)CN2CCOCC2)Oc2cc(Br)ccc2S1(=O)=O the results were HT1080 IDH1KD tx 1.6%, DT40 TDP1 CPT 0.1%, DT40 TDP1 no CPT -18.4%, HT1080-NT tox 1.1% and IL1B secr inh 0.0.
For COc1cccc(OC)c1OCC(=O)Nc1ccc(S(=O)(=O)N2CCCC2)cc1 the results were HT1080 IDH1KD tx 0.8%, DT40 TDP1 CPT inconclusive, DT40 TDP1 no CPT inconclusive, ELG1 DNA repair inconclusive, HT1080-NT tox -22.1% and IL1B secr inh 15.1.
O=C1NC[C@H](CCCCN2C[C@H](Cc3ccc(O)cc3)N(CC3CCCCC3)C(=O)C2=O)N(CC2CCCCC2)C1=O was read as HT1080 IDH1KD tx 5.1%, DT40 TDP1 CPT 1.6%, DT40 TDP1 no CPT -10.9%, HT1080-NT tox 7.1% and IL1B secr inh 12.6.
